Data taken from ChEMBL document CHEMBL3988442, “University of Dundee, Small-Polar-MMV Screening Library” (2021).

Assays:
[1] = molecular target: T1, Aspartate--tRNA(Asp/Asn) ligase (Mycobacterium tuberculosis (strain ATCC 25618 / H37Rv)) (UniProt P9WFW3); experiment: Assay for Asp RNA synthetase-1 from Mycobacterium tuberculosis; type: functional; design: scale not given: direction of the effect not stated beside the values; settings: 30 µM; further: in the data most compounds retested in dose-response had high values
T1 sequence (whole entry): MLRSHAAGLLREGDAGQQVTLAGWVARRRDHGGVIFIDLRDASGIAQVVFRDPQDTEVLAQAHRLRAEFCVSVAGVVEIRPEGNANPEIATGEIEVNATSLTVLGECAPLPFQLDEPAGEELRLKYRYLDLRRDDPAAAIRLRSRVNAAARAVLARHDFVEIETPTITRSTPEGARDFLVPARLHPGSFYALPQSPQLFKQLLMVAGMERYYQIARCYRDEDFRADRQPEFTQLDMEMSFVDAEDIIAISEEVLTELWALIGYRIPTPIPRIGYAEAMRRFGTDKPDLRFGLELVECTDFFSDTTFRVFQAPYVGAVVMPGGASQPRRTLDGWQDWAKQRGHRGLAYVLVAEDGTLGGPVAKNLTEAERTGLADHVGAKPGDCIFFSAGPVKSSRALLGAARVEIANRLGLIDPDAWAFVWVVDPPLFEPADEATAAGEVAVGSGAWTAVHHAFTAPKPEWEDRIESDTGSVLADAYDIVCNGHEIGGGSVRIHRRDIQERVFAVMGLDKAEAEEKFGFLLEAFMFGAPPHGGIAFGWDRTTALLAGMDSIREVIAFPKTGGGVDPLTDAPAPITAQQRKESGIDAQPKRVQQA

[2] = molecular target: Shiga toxin 2 (Escherichia coli O157:H7) (UniProt P09385+P09386); experiment: E. coli 0.157:H7 Shiga Toxin SOP - stx2 screening assay; type: functional; design: scale not given: direction of the effect not stated beside the values; settings: 30 µM

SMILES	Percent Effect [1] [%]	Percent Effect [2] [%]
Cc1nn(C)c(C)c1C1CCCN1Cc1cccc(C(=O)N(C)C)c1 (stereo unspecified)	-0.742	-11.2
CC(C)COCc1cncc2c1CCN(Cc1cnn(C)c1)C2	-0.981	-36.8
Cc1nnc(N2C[C@@H](OCCCn3cccn3)[C@H]3OCCC[C@H]32)s1	-3.42	-13.8
CC(C)CN1CCC(NC(=O)c2ccc(F)cc2I)CC1	-2.95	-20.7
OC[C@H]1CC[C@]2(CC1)CN(Cc1ccccn1)Cc1ccccc1O2	0.104	2.28
O=C1CN(Cc2nnc(-c3ccc(Br)cc3)o2)CCN1	-0.167	-95.1
COc1ccc(CNC(=O)CNc2cc3c(cc2Cl)OCCCO3)cc1	2.02	0.898
Cn1nnc2c1CCN(Cc1nccs1)C2COCc1ccccc1 (stereo unspecified)	2.63	-58
Cn1nc2c(cc1=O)CN(Cc1nnc(-c3ccc(F)cc3)o1)CC2	19.5	-108
CCN(CC)c1ccc(C(=O)NCc2cccnc2-n2cncn2)cn1	6	-12.3
Cc1nn(C)c(C)c1CC(=O)N1CCC(Nc2cccnn2)CC1	-1.68	-23.4
CN(C)c1ccc(C(=O)NCC2(O)CCOCC2)cc1	-2.13	-12.5
CCOCCCNC(=O)c1nn(CC)cc1Cl	-5.87	-47.7
COc1cccc(OCC(=O)NS(=O)(=O)c2ccc(C)s2)c1	1.83	-6.18
CC(NC(=O)Nc1cc(F)ccc1N1CCCCC1)c1nncn1C (stereo unspecified)	-3.23	20.1
CCn1nc2c(cc1=O)CN(Cc1nc(-c3ccsc3)no1)CC2	5.03	-16.2
CCOCC(O)CN1CCN(C(=O)c2cccnc2OC)CC1 (stereo unspecified)	-1	12.8
COc1ccc2cc(C3CN(C(=O)C4CCOCC4)CCO3)ccc2c1 (stereo unspecified)	0.234	7.44
